The record followed here is ChEMBL document CHEMBL2218924, “A broad activity screen in support of a chemogenomic map for kinase signalling research and drug discovery” (Biochem J, 2013).

Assay [1] deals with Serine/threonine-protein kinase PAK 4 (Homo sapiens) (UniProt O96013). As to conditions: at 1 µM.
Assay [2] has the same target. As to conditions: at 10 µM.
Assay [3] has as its target Serine/threonine-protein kinase PAK 5 (Homo sapiens) (UniProt Q9P286). As to conditions: at 1 µM.
Assay [4] shares this target. As to conditions: at 10 µM.
Assay [5] has as its target Serine/threonine-protein kinase PAK 6 (Homo sapiens) (UniProt Q9NQU5). As to conditions: at 1 µM.
For assay [6] the target is unchanged. As to conditions: at 10 µM.
Assay [7] has as its target PAS domain-containing serine/threonine-protein kinase (Homo sapiens) (UniProt Q96RG2). As to conditions: at 10 µM.
The target in assay [8] is Activated CDC42 kinase 1 (Homo sapiens) (UniProt Q07912). As to conditions: at 1 µM.
Assay [9] has the same target. As to conditions: at 10 µM.
Assay [10] concerns the target ALK tyrosine kinase receptor (Homo sapiens) (UniProt Q9UM73). As to conditions: at 1 µM.
Assay [11] has the same target. As to conditions: at 10 µM.
For assay [12], the target named is T1, Activin receptor type-1B (Homo sapiens) (UniProt P36896).
T1 sequence (whole entry): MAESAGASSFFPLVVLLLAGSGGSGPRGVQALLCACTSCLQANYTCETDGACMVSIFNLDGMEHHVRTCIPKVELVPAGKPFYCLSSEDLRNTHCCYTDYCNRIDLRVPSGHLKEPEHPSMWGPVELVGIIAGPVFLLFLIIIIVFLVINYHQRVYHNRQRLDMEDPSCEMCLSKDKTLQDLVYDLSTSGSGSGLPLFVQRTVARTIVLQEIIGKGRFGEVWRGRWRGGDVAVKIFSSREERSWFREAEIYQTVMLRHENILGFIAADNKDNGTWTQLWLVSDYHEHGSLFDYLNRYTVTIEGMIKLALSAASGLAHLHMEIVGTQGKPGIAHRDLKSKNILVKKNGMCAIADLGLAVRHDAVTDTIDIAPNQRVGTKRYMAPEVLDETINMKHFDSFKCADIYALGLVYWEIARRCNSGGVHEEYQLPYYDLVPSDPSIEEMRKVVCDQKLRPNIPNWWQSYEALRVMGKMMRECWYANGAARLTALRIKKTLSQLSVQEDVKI
As to conditions: at 1 µM.

Assay [13] concerns the target T1, Activin receptor type-1B (Homo sapiens). As to conditions: at 10 µM.
Assay [14] has as its target T2, AMP-activated protein kinase (AMPK) alpha-1/beta-1/gamma-1 (Homo sapiens) (UniProt P54619+Q9Y478+Q13131). As to conditions: at 1 µM.
Assay [15] concerns the target T2, AMP-activated protein kinase (AMPK) alpha-1/beta-1/gamma-1 (Homo sapiens). As to conditions: at 10 µM.
Assay [16] addresses T3, AMP-activated protein kinase, AMPK (Homo sapiens) (UniProt P54646+O43741+P54619+Q9UGJ0+Q9Y478+Q13131+Q9UGI9). As to conditions: at 1 µM.
Assay [17] deals with T3, AMP-activated protein kinase, AMPK (Homo sapiens). As to conditions: at 10 µM.
The target of assay [18] is T4, NUAK family SNF1-like kinase 1 (Homo sapiens) (UniProt O60285).
T4 sequence (whole entry): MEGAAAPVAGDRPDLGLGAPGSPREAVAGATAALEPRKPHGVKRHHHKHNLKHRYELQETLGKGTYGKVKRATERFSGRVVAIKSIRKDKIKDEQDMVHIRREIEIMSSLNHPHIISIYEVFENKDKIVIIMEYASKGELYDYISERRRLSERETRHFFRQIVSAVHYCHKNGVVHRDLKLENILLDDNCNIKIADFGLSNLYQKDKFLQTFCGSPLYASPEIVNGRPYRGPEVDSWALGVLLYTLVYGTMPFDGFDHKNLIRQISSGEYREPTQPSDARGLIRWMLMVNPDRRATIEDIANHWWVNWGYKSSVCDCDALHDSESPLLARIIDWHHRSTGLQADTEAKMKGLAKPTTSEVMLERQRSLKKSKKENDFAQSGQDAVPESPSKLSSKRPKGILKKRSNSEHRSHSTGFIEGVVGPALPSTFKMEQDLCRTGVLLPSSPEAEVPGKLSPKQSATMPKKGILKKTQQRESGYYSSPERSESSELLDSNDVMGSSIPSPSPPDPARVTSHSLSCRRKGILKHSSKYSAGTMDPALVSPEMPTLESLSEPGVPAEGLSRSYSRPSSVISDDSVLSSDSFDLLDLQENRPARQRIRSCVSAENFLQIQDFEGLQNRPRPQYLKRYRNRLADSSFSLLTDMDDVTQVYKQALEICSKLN
As to conditions: at 1 µM.

Assay [19] has as its target T4, NUAK family SNF1-like kinase 1 (Homo sapiens). As to conditions: at 10 µM.
Assay [20] has as its target T5, Mitogen-activated protein kinase kinase kinase 5 (Homo sapiens) (UniProt Q99683).
T5 sequence (whole entry): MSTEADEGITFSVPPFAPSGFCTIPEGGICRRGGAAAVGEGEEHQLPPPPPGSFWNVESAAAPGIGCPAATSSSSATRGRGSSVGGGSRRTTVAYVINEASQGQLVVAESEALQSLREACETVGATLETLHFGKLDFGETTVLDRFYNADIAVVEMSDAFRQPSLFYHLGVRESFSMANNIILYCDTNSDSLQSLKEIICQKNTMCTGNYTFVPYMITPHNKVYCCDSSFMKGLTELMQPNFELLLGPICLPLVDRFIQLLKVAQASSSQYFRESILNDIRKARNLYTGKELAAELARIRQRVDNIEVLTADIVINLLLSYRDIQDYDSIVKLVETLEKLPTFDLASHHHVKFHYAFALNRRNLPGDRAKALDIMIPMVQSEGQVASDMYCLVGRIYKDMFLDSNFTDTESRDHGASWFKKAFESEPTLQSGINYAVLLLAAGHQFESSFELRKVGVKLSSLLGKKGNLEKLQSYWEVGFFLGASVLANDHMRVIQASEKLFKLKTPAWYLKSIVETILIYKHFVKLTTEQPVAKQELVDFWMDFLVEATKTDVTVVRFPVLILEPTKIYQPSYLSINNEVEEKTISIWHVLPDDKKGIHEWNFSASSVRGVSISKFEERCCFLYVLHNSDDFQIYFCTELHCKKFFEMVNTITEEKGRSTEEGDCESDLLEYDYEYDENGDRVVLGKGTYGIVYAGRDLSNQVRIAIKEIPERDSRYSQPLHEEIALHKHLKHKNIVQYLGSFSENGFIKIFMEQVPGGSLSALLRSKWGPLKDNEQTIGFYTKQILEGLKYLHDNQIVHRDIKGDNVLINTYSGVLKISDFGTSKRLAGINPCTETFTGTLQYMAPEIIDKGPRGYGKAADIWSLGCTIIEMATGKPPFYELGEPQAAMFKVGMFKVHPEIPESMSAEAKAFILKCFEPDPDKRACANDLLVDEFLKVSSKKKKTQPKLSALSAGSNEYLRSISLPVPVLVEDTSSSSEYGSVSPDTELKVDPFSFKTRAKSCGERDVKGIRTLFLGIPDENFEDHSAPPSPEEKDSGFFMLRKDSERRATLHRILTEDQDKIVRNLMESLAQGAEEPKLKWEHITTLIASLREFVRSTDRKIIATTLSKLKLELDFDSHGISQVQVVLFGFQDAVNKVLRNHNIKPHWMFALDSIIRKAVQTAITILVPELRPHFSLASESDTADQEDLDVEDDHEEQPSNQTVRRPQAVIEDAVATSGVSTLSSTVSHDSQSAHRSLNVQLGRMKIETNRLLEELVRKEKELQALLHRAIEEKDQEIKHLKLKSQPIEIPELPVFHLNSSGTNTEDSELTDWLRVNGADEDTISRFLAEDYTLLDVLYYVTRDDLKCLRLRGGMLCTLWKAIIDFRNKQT
As to conditions: at 1 µM.

ALK tyrosine kinase receptor (Homo sapiens), sequence (Q9UM73 19-1620 limits assumed): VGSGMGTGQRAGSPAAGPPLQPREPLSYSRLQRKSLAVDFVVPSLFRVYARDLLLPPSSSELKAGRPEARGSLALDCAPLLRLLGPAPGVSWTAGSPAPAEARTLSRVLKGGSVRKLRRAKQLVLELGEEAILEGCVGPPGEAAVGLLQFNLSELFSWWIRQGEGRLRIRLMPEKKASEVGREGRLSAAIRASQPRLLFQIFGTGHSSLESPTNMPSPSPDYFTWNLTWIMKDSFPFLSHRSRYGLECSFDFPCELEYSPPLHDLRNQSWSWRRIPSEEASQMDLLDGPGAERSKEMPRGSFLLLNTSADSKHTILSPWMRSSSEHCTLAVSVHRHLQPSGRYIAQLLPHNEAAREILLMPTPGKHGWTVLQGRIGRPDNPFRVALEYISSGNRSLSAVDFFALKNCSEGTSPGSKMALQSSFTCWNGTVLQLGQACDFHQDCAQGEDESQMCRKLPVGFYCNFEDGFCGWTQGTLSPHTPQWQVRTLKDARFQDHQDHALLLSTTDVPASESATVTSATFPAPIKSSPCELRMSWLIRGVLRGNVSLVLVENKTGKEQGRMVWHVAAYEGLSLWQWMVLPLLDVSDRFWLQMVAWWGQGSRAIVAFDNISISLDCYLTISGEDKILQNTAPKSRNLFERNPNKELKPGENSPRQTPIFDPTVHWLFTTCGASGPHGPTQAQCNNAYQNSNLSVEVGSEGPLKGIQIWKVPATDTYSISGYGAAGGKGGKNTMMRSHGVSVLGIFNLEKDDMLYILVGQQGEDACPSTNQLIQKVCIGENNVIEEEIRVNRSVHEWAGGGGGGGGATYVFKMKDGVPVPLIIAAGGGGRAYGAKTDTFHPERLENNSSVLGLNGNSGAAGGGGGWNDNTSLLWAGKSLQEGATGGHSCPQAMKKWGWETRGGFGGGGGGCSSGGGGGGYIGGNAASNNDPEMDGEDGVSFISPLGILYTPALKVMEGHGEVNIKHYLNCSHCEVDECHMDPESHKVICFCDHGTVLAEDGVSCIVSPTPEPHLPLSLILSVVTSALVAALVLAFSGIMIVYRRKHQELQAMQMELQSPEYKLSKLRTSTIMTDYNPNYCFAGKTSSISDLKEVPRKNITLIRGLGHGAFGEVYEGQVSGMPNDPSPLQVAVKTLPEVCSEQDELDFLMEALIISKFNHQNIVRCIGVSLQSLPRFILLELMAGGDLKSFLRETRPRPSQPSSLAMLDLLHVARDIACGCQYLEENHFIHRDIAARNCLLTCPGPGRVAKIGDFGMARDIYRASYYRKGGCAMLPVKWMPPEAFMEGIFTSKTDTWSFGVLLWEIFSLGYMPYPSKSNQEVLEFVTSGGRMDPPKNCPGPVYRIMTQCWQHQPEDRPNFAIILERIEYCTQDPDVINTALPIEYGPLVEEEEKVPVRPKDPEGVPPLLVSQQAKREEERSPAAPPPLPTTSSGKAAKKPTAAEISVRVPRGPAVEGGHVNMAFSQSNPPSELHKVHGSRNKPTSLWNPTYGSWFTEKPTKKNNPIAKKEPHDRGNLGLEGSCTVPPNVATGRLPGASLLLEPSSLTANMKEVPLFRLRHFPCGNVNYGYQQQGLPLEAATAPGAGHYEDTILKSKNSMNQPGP
Serine/threonine-protein kinase PAK 5 (Homo sapiens), sequence (Q9P286 whole entry, looked up): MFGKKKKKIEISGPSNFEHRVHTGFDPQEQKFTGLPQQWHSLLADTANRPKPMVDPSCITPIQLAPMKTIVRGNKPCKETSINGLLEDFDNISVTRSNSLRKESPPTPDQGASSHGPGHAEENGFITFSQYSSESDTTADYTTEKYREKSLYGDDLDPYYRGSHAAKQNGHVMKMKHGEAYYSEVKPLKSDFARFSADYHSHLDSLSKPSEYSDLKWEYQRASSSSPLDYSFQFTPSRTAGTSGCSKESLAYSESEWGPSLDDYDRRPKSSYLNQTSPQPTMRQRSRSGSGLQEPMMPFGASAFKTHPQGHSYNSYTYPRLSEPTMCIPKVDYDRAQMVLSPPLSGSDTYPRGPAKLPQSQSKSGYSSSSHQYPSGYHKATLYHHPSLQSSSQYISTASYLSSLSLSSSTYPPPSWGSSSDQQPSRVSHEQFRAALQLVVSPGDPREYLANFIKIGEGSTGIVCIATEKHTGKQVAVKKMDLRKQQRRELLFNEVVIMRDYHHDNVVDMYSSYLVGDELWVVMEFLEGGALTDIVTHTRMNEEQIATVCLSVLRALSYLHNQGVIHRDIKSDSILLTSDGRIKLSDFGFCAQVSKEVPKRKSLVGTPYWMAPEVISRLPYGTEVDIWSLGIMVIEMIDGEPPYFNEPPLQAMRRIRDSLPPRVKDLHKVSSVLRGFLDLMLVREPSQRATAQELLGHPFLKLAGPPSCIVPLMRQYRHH
T2 sequence (P54619 whole entry): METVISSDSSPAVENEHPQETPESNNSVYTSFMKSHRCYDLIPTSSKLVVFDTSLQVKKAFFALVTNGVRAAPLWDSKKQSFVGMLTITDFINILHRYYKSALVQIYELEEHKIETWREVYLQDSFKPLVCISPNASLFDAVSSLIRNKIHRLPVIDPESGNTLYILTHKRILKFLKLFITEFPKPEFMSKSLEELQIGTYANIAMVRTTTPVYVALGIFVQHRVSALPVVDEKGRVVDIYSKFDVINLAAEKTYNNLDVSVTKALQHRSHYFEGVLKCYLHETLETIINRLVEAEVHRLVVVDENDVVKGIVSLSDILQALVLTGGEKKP
T2 sequence (Q13131 whole entry partner): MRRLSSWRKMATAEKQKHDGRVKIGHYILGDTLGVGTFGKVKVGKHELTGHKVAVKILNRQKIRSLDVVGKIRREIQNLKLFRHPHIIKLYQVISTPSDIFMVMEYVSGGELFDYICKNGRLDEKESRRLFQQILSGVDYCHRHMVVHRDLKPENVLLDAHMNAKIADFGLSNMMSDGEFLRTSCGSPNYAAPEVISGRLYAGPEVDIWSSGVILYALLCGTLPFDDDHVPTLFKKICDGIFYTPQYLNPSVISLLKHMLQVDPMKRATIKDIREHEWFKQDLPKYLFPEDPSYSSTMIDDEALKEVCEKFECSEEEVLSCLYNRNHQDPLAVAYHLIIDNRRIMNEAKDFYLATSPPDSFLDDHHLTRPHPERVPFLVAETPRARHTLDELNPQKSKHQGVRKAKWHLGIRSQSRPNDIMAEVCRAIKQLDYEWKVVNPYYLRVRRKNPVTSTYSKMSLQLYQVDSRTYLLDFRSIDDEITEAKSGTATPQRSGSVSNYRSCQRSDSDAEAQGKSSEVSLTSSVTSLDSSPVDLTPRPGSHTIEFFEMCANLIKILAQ
T2 sequence (Q9Y478 2-270 partner limits assumed): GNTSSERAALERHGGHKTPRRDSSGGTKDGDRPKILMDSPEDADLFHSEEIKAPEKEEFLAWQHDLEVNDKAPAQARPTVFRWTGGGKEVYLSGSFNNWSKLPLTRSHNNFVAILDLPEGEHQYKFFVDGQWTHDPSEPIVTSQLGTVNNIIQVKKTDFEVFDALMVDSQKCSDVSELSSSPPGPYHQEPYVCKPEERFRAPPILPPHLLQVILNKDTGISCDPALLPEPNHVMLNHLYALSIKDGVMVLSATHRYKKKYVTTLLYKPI
Serine/threonine-protein kinase PAK 4 (Homo sapiens), sequence (O96013 whole entry, looked up): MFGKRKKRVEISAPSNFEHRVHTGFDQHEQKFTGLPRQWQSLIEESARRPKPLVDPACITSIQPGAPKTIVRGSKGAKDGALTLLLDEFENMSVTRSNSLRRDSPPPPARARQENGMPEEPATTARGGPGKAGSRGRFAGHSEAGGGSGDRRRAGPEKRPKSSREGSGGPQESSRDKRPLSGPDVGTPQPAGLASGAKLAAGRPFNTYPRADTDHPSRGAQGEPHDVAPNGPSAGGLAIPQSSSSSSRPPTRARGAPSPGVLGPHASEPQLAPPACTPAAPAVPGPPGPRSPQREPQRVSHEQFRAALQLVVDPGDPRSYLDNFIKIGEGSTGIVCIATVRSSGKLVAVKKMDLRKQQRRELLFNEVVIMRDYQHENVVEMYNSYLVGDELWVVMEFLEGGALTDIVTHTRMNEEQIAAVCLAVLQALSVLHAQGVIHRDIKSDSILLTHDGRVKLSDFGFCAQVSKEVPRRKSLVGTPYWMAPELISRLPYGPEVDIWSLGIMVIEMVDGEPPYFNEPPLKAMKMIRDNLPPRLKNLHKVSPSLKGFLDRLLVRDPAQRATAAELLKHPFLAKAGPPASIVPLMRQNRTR
Serine/threonine-protein kinase PAK 6 (Homo sapiens), sequence (Q9NQU5 whole entry, looked up): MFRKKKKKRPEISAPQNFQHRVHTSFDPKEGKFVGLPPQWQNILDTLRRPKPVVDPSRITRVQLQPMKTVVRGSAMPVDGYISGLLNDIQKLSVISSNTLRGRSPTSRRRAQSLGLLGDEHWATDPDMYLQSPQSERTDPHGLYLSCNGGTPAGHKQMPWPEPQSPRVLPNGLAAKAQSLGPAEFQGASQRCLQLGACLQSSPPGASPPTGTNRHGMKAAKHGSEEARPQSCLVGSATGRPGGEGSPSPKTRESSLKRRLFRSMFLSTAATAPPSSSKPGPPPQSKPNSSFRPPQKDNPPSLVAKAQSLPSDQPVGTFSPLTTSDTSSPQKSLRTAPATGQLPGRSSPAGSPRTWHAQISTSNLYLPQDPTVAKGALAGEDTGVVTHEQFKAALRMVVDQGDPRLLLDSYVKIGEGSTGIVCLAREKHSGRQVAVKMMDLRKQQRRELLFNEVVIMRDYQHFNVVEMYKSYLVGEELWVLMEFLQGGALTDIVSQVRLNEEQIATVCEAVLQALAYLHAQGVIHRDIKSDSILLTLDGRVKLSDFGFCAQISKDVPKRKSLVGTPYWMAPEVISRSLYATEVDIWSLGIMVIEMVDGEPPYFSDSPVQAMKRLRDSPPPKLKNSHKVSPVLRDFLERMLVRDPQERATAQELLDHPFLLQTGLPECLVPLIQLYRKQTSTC

Turning to `Nc1n[nH]c2nnc(-c3c(-c4ccccc4)nn4ccccc34)cc12`, the residual activity in assay [1] stood at 94%; in assay [2], 90%; in [3], 112%; in assay [4], 90%; in [5], 93%; in assay [6] it was 99%. For the same compound, the residual activity came out at 114% in assay [7]; 61% in [8]; 29% in assay [9]; 77% in [10]; 93% in assay [11]; 111% in [12]. Further, the residual activity is 86% in assay [13]; 90% in [14]; 82% in assay [15]; 92% in assay [16]; 98% in assay [17]; 105% in assay [18]. Moreover, the residual activity in [19] is 79%; in assay [20], 96%.
As to `Cc1nc(-c2ccccc2)c(-c2ccncc2)o1`, the residual activity in assay [1] was found to be 100%; in [2] it was 104%; in [3], 106%; in assay [4], 95%; in assay [5], 109%; in assay [6], 90%. The residual activity in [7] was 91%; in [8], 74%; in assay [9], 64%; in assay [10] it was 100%; in assay [11] it was 99%; in assay [12] it was 119%. Also, the residual activity in [13] is 88%; in assay [14] it was 105%; in [15] it was 108%; in assay [16] it was 114%; in assay [17], 114%; in assay [18], 99%. Also, the results for the residual activity in [19] and in assay [20] were 88% and 100%, respectively.
Consider `NC(=O)c1ccc2[nH]c(-c3ccc(Oc4ccc(Cl)cc4)cc3)nc2c1`, for which the residual activity in assay [1] turned out to be 97%; in assay [2], 92%; in assay [3], 99%; in [4] it was 113%; in assay [5], 110%; in assay [6], 103%. Also, the residual activity is 123% in [7]; 77% in assay [8]; 61% in assay [9]; 75% in assay [10]; 87% in assay [11]; 111% in assay [12]. The residual activity in [13] stood at 97%; in assay [14], 72%; in assay [15], 32%; in [16], 71%; in [17], 40%; in assay [18] it was 98%. In addition, the figures for the residual activity in assay [19] and in assay [20] were 85% and 80%, respectively.
With `CN(C)c1ccc(/C=C2\C(=O)Nc3ccccc32)cc1`, the residual activity is 100% in assay [1]; 83% in [2]; 95% in [3]; 77% in [4]; 83% in assay [5]; 77% in assay [6]. Also, the residual activity in assay [7] is 23%; in assay [8], 89%; in assay [9] it was 62%; in assay [10] it was 80%; in [11] it was 27%; in [12], 127%. In addition, the residual activity in assay [13] was 105%; in assay [14], 92%; in assay [15], 50%; in assay [16], 97%; in assay [17], 56%; in assay [18], 93%. Further, the residual activity is 80% in [19] and 92% in assay [20].
As to `CC(C)n1cnc2c(NCc3ccccc3)nc(NCCCO)nc21`, the residual activity in assay [1] was determined as 97%; in assay [2] it was 80%; in [3] it was 108%; in [4], 96%; in assay [5], 95%; in assay [6], 72%. In addition, the residual activity in assay [7] is 98%; in assay [8] it was 76%; in [9], 58%; in assay [10], 87%; in [11] it was 64%; in assay [12] it was 106%. The residual activity in [13] amounted to 111%; in assay [14] it was 88%; in assay [15], 87%; in assay [16] it was 99%; in assay [17], 90%; in assay [18], 99%. In addition, the residual activity is 83% in [19] and 113% in assay [20].
As for `C[C@@H](N)[C@H]1CC[C@H](C(=O)Nc2ccncc2)CC1`, the residual activity in assay [1] stood at 92%; in [2] it was 77%; in [3], 104%; in [4], 106%; in assay [5], 117%; in [6], 109%. In addition, the residual activity in assay [7] came out at 85%; in [8], 97%; in assay [9], 95%; in assay [10], 116%; in assay [11] it was 126%; in assay [12], 82%. For the same compound, the residual activity was 63% in assay [13]; 98% in assay [14]; 93% in [15]; 104% in [16]; 83% in assay [17]; 101% in [18]. Moreover, the residual activity in [19] was 91%; in assay [20] it was 101%.
